# Data as given in PubChem BioAssay (NCATS).
# Results filed as inconclusive are left out. Activity calls are given as the source filed them. Unless noted, calls follow the shape of the dose curve; as a rule, active = well fitted cell-killing curve with a large enough effect; inconclusive = small, poorly fitted or top-dose-only effect, or effect the other way; inactive = no such curve, though single readings can be large or run the other way.
# Key:
# [1] = Quantitative High-Throughput drug screen in 47 multiple myeloma cell lines against the NCATS MIPE library collection: L363_DSMZ cell viability assay (AID 1918984); also: nearly all actives have a fitted effect of over 40% in size
# In short: (§1)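 qHTS format: cells plated (500/well), pin-dosed with MIPE 4.0 compounds, kept 48 h at 37 °C. Readout was CellTiter-Glo luminescence, median RLU.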
# [2] = Quantitative High-Throughput drug screen in 47 multiple myeloma cell lines against the NCATS MIPE library collection: KMS34_JCRB cell viability assay (AID 1918985); also: nearly all actives have a fitted effect of over 40% in size
# In short: as §1
# [3] = Quantitative High-Throughput drug screen in 47 multiple myeloma cell lines against the NCATS MIPE library collection: OCIMY7_PLB cell viability assay (AID 1918987); also: nearly all actives have a fitted effect of over 65% in size
# In short: as §1
# [4] = Quantitative High-Throughput drug screen in 47 multiple myeloma cell lines against the NCATS MIPE library collection: OCIMY5_PLB cell viability assay (AID 1918988); also: nearly all actives have a fitted effect of over 65% in size
# In short: as §1
# [5] = Quantitative High-Throughput drug screen in 47 multiple myeloma cell lines against the NCATS MIPE library collection: OPM1_PLB cell viability assay (AID 1918989); also: nearly all actives have a fitted effect of over 40% in size
# In short: as §1
# [6] = Quantitative High-Throughput drug screen in 47 multiple myeloma cell lines against the NCATS MIPE library collection: SKMM1_PLB cell viability assay (AID 1919863); details: SKMM1 myeloma viability, CellTiter-Glo ATP, 48 h; viability: stronger effect = lower value; also: nearly all actives have a fitted effect of over 35% in size
# In short: as §1
# [7] = Quantitative High-Throughput drug screen in 47 multiple myeloma cell lines against the NCATS MIPE library collection: U266_ATCC cell viability assay (AID 1919864); also: nearly all actives have a fitted effect of over 35% in size
# In short: as §1
# [8] = Quantitative High-Throughput drug screen in 47 multiple myeloma cell lines against the NCATS MIPE library collection: XG6_PLB cell viability assay (AID 1919865); also: nearly all actives have a fitted effect of over 40% in size
# In short: as §1
# [9] = Quantitative High-Throughput drug screen in 47 multiple myeloma cell lines against the NCATS MIPE library collection: XG1_PLB cell viability assay (AID 1919866); also: nearly all actives have a fitted effect of over 35% in size
# In short: as §1
# [10] = Quantitative High-Throughput drug screen in 47 multiple myeloma cell lines against the NCATS MIPE library collection: VP6_DJ cell viability assay (AID 1919867); also: nearly all actives have a fitted effect of over 40% in size
# In short: as §1
# [11] = Quantitative High-Throughput drug screen in 47 multiple myeloma cell lines against the NCATS MIPE library collection: UTMC2_PLB cell viability assay (AID 1919868); details: CellTiter-Glo ATP luminescence, 48 h; viability (% of DMSO control): at 45.8 µM (top of the series) unless noted; also: nearly all actives have a fitted effect of over 55% in size
# In short: as §1
# [12] = Quantitative High-Throughput drug screen in 47 multiple myeloma cell lines against the NCATS MIPE library collection: PE2_PLB cell viability assay (AID 1919869); also: nearly all actives have a fitted effect of over 35% in size
# In short: as §1
# [13] = Quantitative High-Throughput drug screen in 47 multiple myeloma cell lines against the NCATS MIPE library collection: PCM6_Riken cell viability assay (AID 1919870); also: nearly all actives have a fitted effect of over 30% in size
# In short: as §1
# [14] = Quantitative High-Throughput drug screen in 47 multiple myeloma cell lines against the NCATS MIPE library collection: RPMI8226_ATCC cell viability assay (AID 1919871); also: nearly all actives have a fitted effect of over 30% in size
# In short: as §1
# [15] = Quantitative High-Throughput drug screen in 47 multiple myeloma cell lines against the NCATS MIPE library collection: OPM2_DSMZ cell viability assay (AID 1919872); also: nearly all actives have a fitted effect of over 30% in size
# In short: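 We plated 500 myeloma cells per well, pinned in MIPE 4.0 compounds, and incubated for 48 hours at 37C. ATP was then quantified with CellTiter-Glo, with DMSO and media-only wells defining 100% and 0%.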
# [16] = Quantitative High-Throughput drug screen in 47 multiple myeloma cell lines against the NCATS MIPE library collection: KMS11_JCRBsus cell viability assay (AID 1919873); also: nearly all actives have a fitted effect of over 50% in size
# In short: as §1
# [17] = Quantitative High-Throughput drug screen in 47 multiple myeloma cell lines against the NCATS MIPE library collection: KMS28BM_JCRB cell viability assay (AID 1919874); also: nearly all actives have a fitted effect of over 35% in size
# In short: as §1
# [18] = qHTS drug screen for cell cycle checkpoint inhibitors in PARPi-resistant BRCA-mutant ovarian cancer cell lines. (AID 1963452; calls by dose curve); details: PEO1/OlaR viability, CellTiter-Glo luminescence, 96 h; for Z-AUC: stronger effect = lower value
# In short: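 PEO1, PEO4 and PEO1/OlaR ovarian cancer cells, 600 per well, exposed 96 h at 37C to a dilution series. Viability read by CellTiter-Glo luminescence, normalized to DMSO and empty wells; activity summarized as Z-AUC.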
# [19] = qHTS for identification of novel therapeutic agents for treatment of microphthalmiaassociated transcription factor (MiT) renal cell carcinoma (RCC) (AID 1963991; calls by dose curve;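 as to z-score: curves scaled with 100% = DMSO viability and 0% = empty wells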); details: CellTiter-Glo, 48 h; for Potency: active = Z-AUC below -0.8 in all three lines; for z-score: stronger effect = lower value
# In short: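 UOK109/UOK124/UOK145 (TFE3 fusions, three partners); 500 cells/well; MIPE v4.0, 1912 cpds, 11 conc.; 48 h, 37 C; CellTiter-Glo, 15 min RT; lum. Norm.: DMSO 100%, empty 0%.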
# [20] = measured here: PEO1 parental Z-AUC
# [21] = TFE3-RCC UOK109 viability, measured here: UOK109 Z-AUC
# [22] = TFE3-RCC viability, measured here: UOK124 Z-AUC
# [23] = TFE3-RCC viability, measured here: UOK145 Z-AUC
# Potency is read from the fitted curve at half-maximal effect.
smiles,measurement,setting,value
C=C1C(=CC=C2CCC[C@]3(C)[C@@H]([C@H](C)C=C[C@H](C)C(C)C)CC[C@@H]23)C[C@@H](O)C[C@@H]1O,Potency,[1],264 nM (active)
same,Potency,[2],3320 nM (active)
same,Potency,[3],11800 nM (active)
same,Potency,[4],526 nM (active)
same,Potency,[5],1660 nM (active)
same,Potency,[6],14800 nM (active)
same,Potency,[7],1050 nM (active)
same,Potency,[8],1870 nM (active)
same,Potency,[9],1320 nM (active)
same,Potency,[10],132 nM (active)
same,Potency,[11],2090 nM (active)
same,Potency,[12],16600 nM (active)
same,Potency,[13],1320 nM (active)
same,Potency,[14],14800 nM (active)
same,Potency,[15],10500 nM (active)
same,Potency,[16],526 nM (active)
same,Potency,[17],209 nM (active)
same,Z-AUC,[18],0.703 (inactive)
same,Z-AUC,[18]; [20],0.5
same,Z-AUC,[18]; measured here: PEO4 Z-AUC,0.821
same,Potency,[19]; TFE3-RCC UOK109 viability,418 nM (active)
same,z-score,[19]; [21],-1.36
same,z-score,[19]; [22],-0.997
same,z-score,[19]; [23],-1.08
Cc1ccc(C(=O)Nc2ccc(CN3CCN(C)CC3)c(C(F)(F)F)c2)cc1C#Cc1cnc2cccnn12,Potency,[1],833 nM (active)
same,Potency,[2],3320 nM (active)
same,Potency,[3],264 nM (active)
same,Potency,[4],1480 nM (active)
same,Potency,[5],590 nM (active)
same,Potency,[6],5900 nM (active)
same,Potency,[7],14800 nM (active)
same,Potency,[8],662 nM (active)
same,Potency,[9],1320 nM (active)
same,Potency,[10],1320 nM (active)
same,Potency,[11],590 nM (active)
same,Potency,[12],935 nM (active)
same,Potency,[13],1180 nM (active)
same,Potency,[14],11800 nM (active)
same,Potency,[16],1480 nM (active)
same,Potency,[17],7430 nM (active)
same,Z-AUC,[18],-2.19 (inactive)
same,Z-AUC,[18]; [20],-1.43
same,Z-AUC,[18]; measured here: PEO4 Z-AUC,-0.606
COc1cc2ncnc(Nc3ccc(F)c(Cl)c3)c2cc1NC(=O)C=CCN1CCCCC1,Potency,[1],2350 nM (active)
same,Potency,[2],26400 nM (active)
same,Potency,[3],1320 nM (active)
same,Potency,[4],16600 nM (active)
same,Potency,[5],7430 nM (active)
same,Potency,[6],20900 nM (active)
same,Potency,[7],1180 nM (active)
same,Potency,[8],4180 nM (active)
same,Potency,[9],4180 nM (active)
same,Potency,[10],5900 nM (active)
same,Potency,[11],10500 nM (active)
same,Potency,[12],6620 nM (active)
same,Potency,[14],18700 nM (active)
same,Potency,[16],8330 nM (active)
same,Potency,[17],6620 nM (active)
O=C(CCCCCCNC(=O)c1cnc(N(c2ccccc2)c2ccccc2)nc1)NO,Potency,[1],4690 nM (active)
same,Potency,[2],5900 nM (active)
same,Potency,[3],13200 nM (active)
same,Potency,[4],4690 nM (active)
same,Potency,[5],6620 nM (active)
same,Potency,[6],9350 nM (active)
same,Potency,[7],9350 nM (active)
same,Potency,[8],14800 nM (active)
same,Potency,[9],9350 nM (active)
same,Potency,[10],2350 nM (active)
same,Potency,[11],7430 nM (active)
same,Potency,[12],9350 nM (active)
same,Potency,[13],9350 nM (active)
same,Potency,[14],14800 nM (active)
same,Potency,[16],7430 nM (active)
same,Potency,[17],4180 nM (active)
same,Z-AUC,[18],0.809 (inactive)
same,Z-AUC,[18]; [20],0.473
same,Z-AUC,[18]; measured here: PEO4 Z-AUC,0.434
CNC(=O)c1nn(C)c2c1C(C)(C)Cc1cnc(Nc3ccc(N4CCN(C)CC4)cc3)nc1-2,Potency,[1],662 nM (active)
same,Potency,[2],1480 nM (active)
same,Potency,[3],1320 nM (active)
same,Potency,[4],1180 nM (active)
same,Potency,[5],1660 nM (active)
same,Potency,[6],9350 nM (active)
same,Potency,[7],935 nM (active)
same,Potency,[8],2960 nM (active)
same,Potency,[9],2640 nM (active)
same,Potency,[10],743 nM (active)
same,Potency,[11],8330 nM (active)
same,Potency,[12],2640 nM (active)
same,Potency,[13],2090 nM (active)
same,Potency,[14],1480 nM (active)
same,Potency,[15],13200 nM (active)
same,Potency,[16],1050 nM (active)
same,Potency,[17],2960 nM (active)
same,Potency,[18],549 nM (active)
same,Z-AUC,[18]; [20],-1.22
same,Z-AUC,[18]; measured here: PEO4 Z-AUC,-1.37
O=C(NC1CCNCC1)c1[nH]ncc1NC(=O)c1c(Cl)cccc1Cl,Potency,[1],469 nM (active)
same,Potency,[2],418 nM (active)
same,Potency,[3],3720 nM (active)
same,Potency,[4],74.3 nM (active)
same,Potency,[5],1870 nM (active)
same,Potency,[6],526 nM (active)
same,Potency,[7],187 nM (active)
same,Potency,[8],469 nM (active)
same,Potency,[9],833 nM (active)
same,Potency,[10],590 nM (active)
same,Potency,[11],662 nM (active)
same,Potency,[12],833 nM (active)
same,Potency,[13],166 nM (active)
same,Potency,[14],1050 nM (active)
same,Potency,[15],526 nM (active)
same,Potency,[16],332 nM (active)
same,Potency,[17],264 nM (active)
same,Potency,[18],977 nM (active)
same,Z-AUC,[18]; [20],-1.49
same,Z-AUC,[18]; measured here: PEO4 Z-AUC,-1.05
Nc1cc(C(F)(F)F)c(-c2cc(N3CCOCC3)nc(N3CCOCC3)n2)cn1,Potency,[1],209 nM (active)
same,Potency,[2],833 nM (active)
same,Potency,[3],590 nM (active)
same,Potency,[4],187 nM (active)
same,Potency,[5],1050 nM (active)
same,Potency,[6],662 nM (active)
same,Potency,[7],4690 nM (active)
same,Potency,[8],662 nM (active)
same,Potency,[9],469 nM (active)
same,Potency,[10],743 nM (active)
same,Potency,[11],264 nM (active)
same,Potency,[12],935 nM (active)
same,Potency,[13],1480 nM (active)
same,Potency,[14],526 nM (active)
same,Potency,[15],2640 nM (active)
same,Potency,[16],66.2 nM (active)
same,Potency,[17],41.8 nM (active)
same,Z-AUC,[18],-2.03 (inactive)
same,Z-AUC,[18]; [20],-1.2
same,Z-AUC,[18]; measured here: PEO4 Z-AUC,-0.609
same,Potency,[19]; TFE3-RCC UOK109 viability,662 nM (active)
same,z-score,[19]; [21],-0.856
same,z-score,[19]; [22],-0.844
same,z-score,[19]; [23],-1.62
COc1cc2c(Oc3ccc(NC(=O)C4(C(=O)Nc5ccc(F)cc5)CC4)cc3F)ccnc2cc1OCCCN1CCOCC1,Potency,[1],2960 nM (active)
same,Potency,[2],10500 nM (active)
same,Potency,[3],264 nM (active)
same,Potency,[4],5900 nM (active)
same,Potency,[5],4180 nM (active)
same,Potency,[6],20900 nM (active)
same,Potency,[7],20900 nM (active)
same,Potency,[8],5260 nM (active)
same,Potency,[9],9350 nM (active)
same,Potency,[10],3720 nM (active)
same,Potency,[11],3320 nM (active)
same,Potency,[12],8330 nM (active)
same,Potency,[14],13200 nM (active)
same,Potency,[15],4180 nM (active)
same,Potency,[16],1180 nM (active)
same,Potency,[17],3320 nM (active)
same,Z-AUC,[18],-0.782 (inactive)
same,Z-AUC,[18]; [20],-0.246
same,Z-AUC,[18]; measured here: PEO4 Z-AUC,-0.374
